FBA Mtb inh: inhibitors of M. tuberculosis fructose-bisphosphate aldolase. inhibition, % at 1 µM. purified M. tuberculosis FBA, fluorescence read-out. 360,000 tested, 2.3% active. AID 588726; in the data active = inhibition above about 27%;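 note: 0% = vehicle and 100% = reference inhibitor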
Target sequence (P9WQA3 whole entry, looked up): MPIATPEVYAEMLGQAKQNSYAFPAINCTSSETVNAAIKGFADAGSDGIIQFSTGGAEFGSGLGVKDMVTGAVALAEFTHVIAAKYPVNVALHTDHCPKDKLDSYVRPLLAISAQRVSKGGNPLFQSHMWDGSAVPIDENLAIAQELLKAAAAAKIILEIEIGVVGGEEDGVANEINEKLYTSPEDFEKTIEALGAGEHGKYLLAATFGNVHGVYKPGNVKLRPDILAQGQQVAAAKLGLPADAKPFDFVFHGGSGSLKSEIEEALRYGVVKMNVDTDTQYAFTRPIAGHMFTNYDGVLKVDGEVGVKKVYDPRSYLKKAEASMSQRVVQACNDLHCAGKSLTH
RecA intein inh: blocks M. tuberculosis RecA intein splicing; AID 2221; inhibition, % (no concentration beside the values); cell-free RecA intein splicing, fluorescence; 290,000 tested, 0.75% active; in the data active = inhibition above about 30%;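 note: 0% = vehicle wells and 100% = reference inhibitor control wells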
CCHF vOTU inh: CCHFV vOTU protease inhibition. Pep-AMC fluorescence. inhibition, % at 11.5 µM. 370,000 tested, 0.55% active. AID 651958; note: 0% = vehicle wells with enzyme and 100% = no enzyme wells
GDH-TPI counter: counter-screen for M. tuberculosis FBA inhibitors: GDH-TPI coupled enzymes | inhibition, % at 4.8 µM | 360,000 tested, 1.2% active | GDH-TPI coupled enzyme counterscreen, NADH absorbance;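 note: 0% = DMSO wells and 100% = wells lacking the enzyme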
Mtb bLac sens: beta-lactam sensitization of Mtb H37Rv; AID 434955; inhibition, % at 25 µM; M. tuberculosis H37Rv growth with meropenem, percent inhibition; 330,000 tested, 0.27% active; call rule not given here;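 note: growth measured after seven days incubation then overnight dye step; 0% = bacteria only wells and 100% = bacteria with antibiotic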
An asterisk follows results filed as active. In the library only some 4.2% were active in any assay of this set; here they are far more common. Cut-off read from the data, not from the text of the source, unless noted: active = inhibition above about 30%; inactive = the rest.

How did O=S(=O)(Nc1ccc(-c2nc3cccnc3s2)cc1)c1cc(F)ccc1F do in these assays?
FBA Mtb inh: active; RecA intein inh: -6; CCHF vOTU inh: -201; GDH-TPI counter: 30; Mtb bLac sens: -4

What do the screens show for `CS(=O)(=O)c1ccc2nc(NC(=O)c3ccc(NS(=O)(=O)c4cccc([N+](=O)[O-])c4)cc3)sc2c1`?
FBA Mtb inh: 0; RecA intein inh: -2; CCHF vOTU inh: 11; GDH-TPI counter: 89*; Mtb bLac sens: 0

How did O=[N+]([O-])c1ccc(Cn2ccc3ccc(-c4ccc5ccn(Cc6ccccc6)c5c4)cc32)cc1 do in these assays?
CCHF vOTU inh: 9

How did COc1ccc(C=NNC(=O)NN=Cc2ccc(OC)c(OC)c2)cc1OC do in these assays?
FBA Mtb inh: 2; CCHF vOTU inh: 15; GDH-TPI counter: 48*

How did N#Cc1ccccc1NCCCN1CCC(C(O)(c2ccccc2)c2ccccc2)CC1 do in these assays?
CCHF vOTU inh: 7

What do the screens show for `Cc1cc(C)n2nc(-c3ccco3)nc2n1`?
FBA Mtb inh: 124*; RecA intein inh: -2; CCHF vOTU inh: 0; GDH-TPI counter: 4; Mtb bLac sens: 5

How did Cc1cc(C)nc(N/N=C/C2=C(N3CCOCC3)C(=C/c3ccccc3)/CC2)n1 do in these assays?
FBA Mtb inh: 0; RecA intein inh: -5; CCHF vOTU inh: -1; GDH-TPI counter: 32*; Mtb bLac sens: 98

How did CC(COc1ccc(S(C)(=O)=O)cc1)CN1CCC(C(O)(c2ccccc2)c2ccccc2)CC1 (stereo not given) do in these assays?
CCHF vOTU inh: -3

How did Oc1ccc(C[C@H]2CNC(=S)N2CC2CCCN2C[C@H](Cc2ccccc2)N2C[C@H](Cc3ccc(O)cc3)N(CCc3ccccc3)C2=S)cc1 (stereo not given in full) do in these assays?
FBA Mtb inh: 1; CCHF vOTU inh: 19; GDH-TPI counter: 34*

Results for CC1=CN2C(=NC(=O)CC2(C)C(=O)N(CC(=O)NC2CCCC2)Cc2ccc(Cl)cc2)C=C1 (stereo not given) ?
FBA Mtb inh: 117*; RecA intein inh: -1; CCHF vOTU inh: -122; GDH-TPI counter: 0; Mtb bLac sens: -4

Results for c1cc(-c2ccc(CN3CCOCC3)cc2)n2ccnc2c1 ?
FBA Mtb inh: active; CCHF vOTU inh: -117; GDH-TPI counter: 8

Results for C=CCn1c(COc2ccc(Cl)cc2)nnc1SCC(=O)c1ccccc1 ?
CCHF vOTU inh: 11

Results for COc1ccc(/C=C2\SC(=O)N(CC(=O)NCCCn3ccnc3)C2=O)cc1 ?
FBA Mtb inh: -2; RecA intein inh: 0; CCHF vOTU inh: 8; GDH-TPI counter: 43*; Mtb bLac sens: 3

How did CC(=O)N1C[C@@H](CO)[C@@H](N(C)C(=O)/C=C/c2ccccc2)C[C@H]1c1ccccc1 do in these assays?
CCHF vOTU inh: -12

How did CC(=O)Nc1nc2c(s1)CCc1ccccc1-2 do in these assays?
FBA Mtb inh: 1; RecA intein inh: 0; CCHF vOTU inh: -18; GDH-TPI counter: 2; Mtb bLac sens: 3

What do the screens show for `CN(C)CCCN1C(=O)C(=O)/C(=C(/O)c2ccncc2)C1c1cccc(Br)c1` (stereo not given)?
FBA Mtb inh: -1; RecA intein inh: 1; CCHF vOTU inh: 4; GDH-TPI counter: 31*; Mtb bLac sens: -2

Results for COc1ccc(S[C@]2(C(=O)N3CCN(C(C)=O)CC3)CC(=O)N(C(=O)C3CC3)[C@@H]2c2ccc(OC)cc2)cc1 ?
CCHF vOTU inh: -3

How did COc1ccc2c(c1)-c1ccccc1S(=O)(=O)N2C(C)=O do in these assays?
FBA Mtb inh: 31*; CCHF vOTU inh: -34; GDH-TPI counter: 13; Mtb bLac sens: -3

Results for Nc1nnc(CC(=O)N/N=C/c2ccc(-c3ccc(Cl)cc3Cl)o2)s1 ?
FBA Mtb inh: 0; RecA intein inh: -11; CCHF vOTU inh: 22; GDH-TPI counter: 38*; Mtb bLac sens: 13

Results for CCNC(=O)N(C)[C@H]1C[C@H]2c3[nH]c4c(-c5ccc6c(c5)OCO6)cccc4c3CCN2C(=O)[C@H]1[C@H](C)O ?
CCHF vOTU inh: 3

What do the screens show for `CCOc1cc(/C=C/C(=O)c2ccc(O)cc2)ccc1OCC(=O)N(C)C`?
FBA Mtb inh: -3; RecA intein inh: 2; CCHF vOTU inh: 17; GDH-TPI counter: 47*; Mtb bLac sens: -10

Results for COc1ccc(N2CCN(CCCNC(=O)COc3ccc(C)cc3)CC2)cc1 ?
CCHF vOTU inh: 1

What do the screens show for `Cc1cc(C)cc(C(=O)OCCCN(C)C2CN(Cc3cn(Cc4ccccc4Cl)nn3)S(=O)(=O)C2)c1` (stereo not given)?
CCHF vOTU inh: 4

Results for Cc1ccc(-c2nc(-c3ccncc3)no2)cc1 ?
FBA Mtb inh: 2; RecA intein inh: 3; CCHF vOTU inh: -2; GDH-TPI counter: 2; Mtb bLac sens: -3

What do the screens show for `COc1ccc(-c2nc3c(=O)n(C)c(=O)[nH]c3n2CCc2ccccc2)cc1`?
FBA Mtb inh: 184*; RecA intein inh: -1; GDH-TPI counter: 8; Mtb bLac sens: -4

How did CCN(CC)c1ccc(C=C2C(=O)OC(C)(C(C)(C)C)OC2=O)cc1 (stereo not given) do in these assays?
FBA Mtb inh: -1; RecA intein inh: -1; CCHF vOTU inh: -3; GDH-TPI counter: 36*; Mtb bLac sens: -4

How did COc1ccc(CNC(=O)Nc2ccc3c(c2)c(=O)n(C)n3Cc2cc(C)cc(C)c2)cc1 do in these assays?
FBA Mtb inh: 168*; CCHF vOTU inh: -109; GDH-TPI counter: 11

How did CCNC(=O)C[C@H]1CC[C@H]2[C@@H](COc3ccc(NC(=O)c4ccc5c(c4)OCO5)cc3C(=O)N2C)O1 do in these assays?
CCHF vOTU inh: -7

Results for COc1cc(OC)cc(-c2nnc(SCC(=O)N3CCCC3)o2)c1 ?
FBA Mtb inh: 118*; RecA intein inh: -2; CCHF vOTU inh: 7; GDH-TPI counter: -4; Mtb bLac sens: 41

How did O=C(NCc1ccc(Cl)cc1)C1C2C=CC3(CN(Cc4ccccc4)C(=O)C13)O2 (stereo not given) do in these assays?
CCHF vOTU inh: 1

Results for CCc1ccc(/C=N/NC(=O)c2c[nH]c3ccccc23)s1 ?
FBA Mtb inh: 3; RecA intein inh: -1; CCHF vOTU inh: 12; GDH-TPI counter: 50*; Mtb bLac sens: 2

How did COC(=O)[C@]12C=CCN1[C@@H](c1ccc(Cl)cc1)c1c(c3ccccc3n1S(=O)(=O)c1ccc(C)cc1)C2 do in these assays?
CCHF vOTU inh: 0

What do the screens show for `COc1ccc(/C=N/NC2=NS(=O)(=O)c3ccccc32)cc1OC(C)=O`?
FBA Mtb inh: -1; RecA intein inh: -3; CCHF vOTU inh: 3; GDH-TPI counter: 32*; Mtb bLac sens: 9

What do the screens show for `CCCCS(=O)(=O)N1C2=NC(C(=O)OCC)=C(C(=O)OCC)C3N(Cc4ccc(Br)cc4)c4ccccc4[C@]23C[C@H]1C(=O)OC` (stereo not given in full)?
CCHF vOTU inh: 7

How did C=CCNC(=O)/C(=C\C=C\c1ccccc1)NC(=O)c1ccccc1Cl do in these assays?
FBA Mtb inh: -3; RecA intein inh: 1; CCHF vOTU inh: -8; GDH-TPI counter: 31*; Mtb bLac sens: -8

Assay outcomes: PubChem, several laboratories
